Source: PubChem (National Center for Advancing Translational Sciences (NCATS))
BAZ2B inh: blocks human BAZ2B | AlphaScreen BAZ2B-H3K14Ac peptide displacement | Q9UIF8 | 4.4% of 360,000 active | Potency, µM (highest dose often 114 µM), for the others: top-dose activity change, negative = inhibition, hits mostly inhibitors | AID 504333; further: on the % scale 0 is the no-effect control and ±100 the full control effect; nearly all actives have a fitted effect of over 60% in size
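Compounds, titrated to a top concentration of 110 uM, were incubated 30 min at room temperature with preformed BAZ2B/acetyl-K14 H3 peptide complex (50 nM each). Proximity signal was measured by AlphaScreen after 20 min with beads.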
JMJD2A Tudor: blocks the human JMJD2A Tudor domain; 4.4% of 390,000 active; Potency, µM (top dose mostly 114 µM), inactives show at the top dose activity change, negative = inhibition, actives largely listed as inhibitors; O75164; AlphaScreen JMJD2A-Tudor / H3K4me3 peptide binding; AID 504339; further: on the % scale 0 is the no-effect control and ±100 the full control effect; nearly all actives have a fitted effect of over 50% in size
Sfp PPTase inh: Sfp phosphopantetheinyl transferase inhibition; Biochemical Sfp PPTase activity, qHTS; Potency, µM, for inactives: largest response in the series, negative = inhibition, usual class: inhibitors; 3.5% of 310,000 active;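 further: the enzyme is Sfp with the accession as filed and its product quenches rhodamine fluorescence; 0% = enzyme reaction without inhibitor and -100% = no enzyme wells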
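Compounds were incubated with enzyme (final 15 nM) for 15 min at room temperature before substrate addition started the reaction. Fluorescence at 525 nm excitation, 598 nm emission was recorded immediately and after 30 minutes.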
HP1b binding inh: inhibitors of HP1-beta chromodomain binding to methylated histone tails | P83916 | AlphaScreen HP1-beta / biotin-H3K9me3 peptide binding | Potency, µM (doses to about 114 µM), inactives show at the highest dose activity change, negative = inhibition, hits mostly inhibitors | 0.56% of 390,000 active | AID 540317; further: nearly all actives have a fitted effect of over 70% in size
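AlphaScreen: HP1-beta (50 nM) preformed 30 min with biotin-H3(1-18)K9me3 peptide (50 nM) in PBS pH 7.4, 0.01% Tween-20. Compound added for 30 min at RT, then streptavidin donor/nickel chelate acceptor beads (10 ug/mL) for 30 min.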
L3MBTL1 block: L3MBTL1 (human) inhibition; Q9Y468; AlphaScreen L3MBTL1–H3K9me1 peptide binding; Potency, µM (titrated, usually from 57.1 µM), for the others: top-dose activity, negative = inhibition, actives largely listed as inhibitors; 0.66% of 230,000 active; AID 485360; further: on the % scale 0 is the no-effect control and ±100 the full control effect; nearly all actives have a fitted effect of over 60% in size
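First, the protein-peptide complex forms for 30 min at room temperature (L3MBTL1 50 nM, biotinylated H3K9me1 peptide 75 nM). Next, compounds are pin-transferred and incubated 30 min. Finally, AlphaScreen beads are added and read after 30 min.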
G9a block: inhibitors of human histone lysine methyltransferase G9a. Q96KQ7. G9a H3K9 monomethylation, AlphaScreen, 2 h. Potency, µM (highest dose often 102 µM), inactives show top-dose activity, negative = inhibition, usual class: inhibitors. 8.8% of 350,000 active. AID 504332; further: on the % scale 0 is the no-effect control and ±100 the full control effect; nearly all actives have a fitted effect of over 75% in size
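Methyltransferase reactions run at room temperature for 2 h (20 nM enzyme, 500 nM biotin-H3K9 peptide, 20 uM SAM) after a 15 min compound preincubation; product detected by AlphaScreen beads and anti-H3K9me1 antibody.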
Starred values were filed as active, the others as inactive; ? = inconclusive; nt = no result shown; [ ] = dose if it differs, or a comment. This is a sample that favours compounds with a hit; in the whole collection about 12% have one here. The call rests on the fitted dose curve; in most records, active means well fitted curve in the direction sought with a large enough effect; inconclusive means small, poorly fitted or top-dose-only effect, or another doubt; inactive means no such curve, though single readings can be large; an effect the other way counts as inactive or inconclusive. Potency means the concentration at half of the fitted maximal effect.

SMILES	BAZ2B inh	JMJD2A Tudor	Sfp PPTase inh	HP1b binding inh	L3MBTL1 block	G9a block
CCOc1ccc(CN2CCNC(=O)C2CC(=O)NCc2ccccn2)cc1 (stereo not drawn)	-2.5%	-2.7%	10.1%	42.3%	-4.3%	?
COc1cc(/C=C/C(=O)O)cc(S(=O)(=O)Nc2ccc3cn[nH]c3c2)c1OC	-2.5%	-3.8%	nt	37.0%	-0.7%	-12.8%[2.33 µM]
C=C(C)CNC(=S)Nc1sc2c(c1C(=O)OCC)CC(C)(C)OC2	8.9%	?	39.8µM*	-35.6%	17.7%	14.1µM*
COc1ccc(Cc2nnc(Cl)c3ccccc23)cc1OC	-34.8%	-10.0%	7.7%	10.1%	nt	50.1µM*
Cc1ccc(S(=O)(=O)NCC(=O)OCC(=O)NCc2ccc3c(c2)OCO3)cc1	12.0%	-16.0%	nt	-2.6%	6.0%	56.2µM*
O=C1Nc2ccccc2SC1c1ccccc1 (stereo not drawn)	-7.1%	-22.1%	16.8%	31.1%	nt	-8.1%[0.501 µM]
CCC(NC(=O)CCl)c1ccc(C)cc1 (stereo not drawn)	-22.0%	56.2µM*	18.2%	-11.6%	3.7%	-40.1%
COc1ccc(-c2nc(-c3cccs3)c(-c3cccs3)[nH]2)cc1O	44.7µM*	?	2.2%	-38.7%	nt	?
COc1ccc(C)c2sc(N(CCN(C)C)C(=O)/C=C/c3cccs3)nc12	35.5µM*	?	-17.7%	2.7%	nt	nt
CCOc1ccc(NC(=O)N2CCN(S(=O)(=O)c3ccc4c(ccn4C)c3)CC2)cc1	-35.4%	-33.2%	nt	-6.9%[57 µM]	nt	-18.6%[59 µM]
COc1ccc(/C=N/n2c(-c3ccccc3)n[nH]c2=S)cc1	?	25.1µM*	-5.6%	-15.6%	-3.0%	1.41µM*
Nc1ccc(OC(=O)Nc2ccc(O)cc2)cc1	-8.1%	?	-12.0%	-2.6%	nt	?
CN(C(=S)Nc1cccnc1)c1ccc(O)cc1	-9.9%	?	?	?	-9.4%	1.58µM*
COc1cc(/C=C(\C#N)C(=O)c2c[nH]c3ccccc23)cc(OC)c1O	nt	50.1µM*	-26.4%	?	nt	11.2µM*
COc1cccc(C(=O)NCCS(=O)(=O)N(C)C2CCCCC2)c1	-5.9%	-9.3%	nt	19.2%	7.0%	22.4µM*
CC(=O)Nc1ccc(S(=O)(=O)N2CCN(c3ccc(C)c(C)c3)CC2)cc1	-21.7%	-17.9%	nt	20.5%	nt	1.3%[59 µM]
CCOC(=O)c1c(C)[nH]c(C(=O)OCCOc2ccccc2C)c1C	-7.6%	-15.4%	14.5%	20.2%	5.2%	-1.6%[59 µM]
Cc1ccc(CN(C)C2CCN(C)CC2)cc1	-5.5%	?	6.3%	1.4%	-10.2%	nt
COc1cc2c(cc1OC)C(c1ccccc1)CC2=O (stereo not drawn)	-4.7%	-19.2%	-5.0%	17.6%	nt	nt
Cc1cc(C)nc(NS(=O)(=O)c2ccc(NC(=O)c3ccc(S(=O)(=O)N4CC(C)OC(C)C4)cc3)cc2)n1 (stereo not drawn)	4.4%	-12.1%	-5.7%	22.4%	22.8%	8.91µM*
COc1cccc(C(c2c(O)nc(SC)n(C)c2=O)c2c(O)nc(SC)n(C)c2=O)c1	-33.7%	-22.2%	4.0%	51.5%	10.3%	nt
CCc1nc(NCc2ccco2)c2oc3ccccc3c2n1	79.4µM*	-27.5%	?	0.6%	-11.3%	?
CCC(=O)OC1=C(C(C)=O)N(Cc2ccccc2)S(=O)(=O)c2ccccc21	-30.4%	50.1µM*	nt	28.4%	nt	?
COCc1nnc(NC(=O)c2ccccc2[N+](=O)[O-])s1	6.4%	-9.1%	-14.7%	3.3%	-2.6%	20µM*
CCc1nc(N2CCC(C)CC2)c2oc3ccccc3c2n1	-1.6%	-0.7%	?	64.7%	6.2%	39.8µM*
SMILES	BAZ2B inh	JMJD2A Tudor	Sfp PPTase inh	HP1b binding inh	L3MBTL1 block	G9a block
Cc1cccnc1CCNC(=O)CC1C(=O)NCCN1CC1CCCCC1 (stereo not drawn)	-24.7%	-19.1%	4.0%	11.7%	-6.8%	39.8µM*
Cc1ccc(Nc2cc(C)c(C#N)c3nc4ccccc4n23)cc1Cl	-0.7%	-18.3%	nt	13.1%	nt	-2.4%[59 µM]
CCC1(c2ccc(F)cc2)NC(=O)N(CC(=O)Nc2ccccc2Cl)C1=O (stereo not drawn)	4.4%	-3.2%	-5.6%	13.9%	nt	-11.2%
Clc1nc(Cl)nc(NCCC2=CCCCC2)n1	56.2µM*	89.1µM*	-1.4%	21.5%	11.2%	?
CC(Oc1ccccc1)C(=O)Nc1cc(Cl)ccc1-n1cncn1 (stereo not drawn)	-3.6%	-1.4%	nt	24.1%	9.8%	44.7µM*
CCCCNC(=O)Cn1c(SCc2cccc(F)c2)nc2ccncc21	nt	-11.5%[57.1 µM]	nt	22.6%[57 µM]	nt	nt
CCOCCCNC(=O)C(c1ccc(C)cc1)N(Cc1ccc2c(c1)OCO2)C(=O)c1ccc(NC(C)=O)cc1 (stereo not drawn)	5.4%	-5.5%	nt	23.8%	nt	7.1%[59 µM]
O=C(Nc1cccnc1)c1ccc(N2CCOCC2)c([N+](=O)[O-])c1	-33.1%	-20.0%	21.9%	33.8%	-7.4%	12.2%[59 µM]
COc1ccc(C(=O)Nc2nnc(C3=COCCO3)o2)cc1OC	15.8µM*	50.1µM*	23.3%	53.1%	nt	42.8%
Cc1c2cnn(CC(=O)NC(C)C)c(=O)c2c(C)n1Cc1ccccc1Cl	-1.2%	-22.1%	nt	12.9%	nt	6.8%[59 µM]
CC(C)CC(=O)N1CCN(S(C)(=O)=O)CC1	0.2%	1.3%	13.3%	12.2%	0.3%	12.1%[59 µM]
Cc1ccc(CNC(=O)c2ccc(N3CCC4(CC3)CC(c3ccccc3)=NO4)c([N+](=O)[O-])c2)cc1	-31.0%	-34.7%	8.9%	?	-2.4%	70.8µM*
O=C(CNCCC1=CCCCC1)Nc1ccccc1N1CCCCC1	50.1µM*	5.62µM*	?	?	16.1%	1.78µM*
C[N+](C)(C)C/C=C1/COCO1	-2.4%	?	-7.6%	-3.2%	2.9%	50.1µM*
Cc1ccc(OCCNC(=O)/C=C/c2ccccc2)cc1C	3.9%	10.6%	-3.5%	68.1%	-7.2%	12.3%
Cc1[nH]n(-c2ccccc2)c(=O)c1/C=N/c1nn[nH]n1	?	-9.8%[11.4 µM]	-3.8%	19.9%	-17.2%	50.1µM*
COc1ccc(N=C2SCC(c3ccc(C)cc3)=NN2CCO)cc1	?	-33.8%	-7.8%	-9.9%	-23.6%	50.1µM*
CS(=O)(=O)/C(C#N)=C\c1cnc(S(=O)(=O)c2ccccc2)s1	50.1µM*	nt	3.55µM*	nt	nt	1µM*
COc1ccc(O)c(-c2cc(-c3ccc(F)cc3)n[nH]2)c1	?	?	-4.2%	10.8%	nt	?
O=C(NNC(=S)NC(=O)c1ccccc1)c1cccc([N+](=O)[O-])c1	-0.9%	-28.9%	12.7%	-14.1%	nt	28.2µM*
